# Experimental data published in PubChem BioAssay (NCATS).
# Records with an inconclusive call do not appear. A number with no mark means an inactive call. Activity calls are given as the source filed them. Calls follow the shape of the dose curve; as a rule, active = well fitted inhibition curve with a large enough effect; inconclusive = small, poorly fitted or top-dose-only effect; inactive = no such curve, though single readings can be large or run the other way.
# Experiment: qHTS for Inhibitors of the Aldehyde Dehydrogenase Family (ALDH1A2, ALDH1A3, ALDH2, ALDH3A1) (AID 2061307); also: nearly all actives have a fitted effect of over 50% in size; as to Potency: test system not described further here
# Settings: ALDH inhibition qHTS; series mostly up to 50.3 µM; activity change, negative = inhibition: at the top concentration
# % is scaled to controls: 0 for no effect and ±100 for the full control effect; potency is read from the fitted curve at half-maximal effect.
Structure (SMILES),Potency,"activity change, negative = inhibition"
O=[N+]([O-])c1ccc(S(=O)(=O)Nc2nc(-c3ccccc3)cs2)cc1,3.57 µM (active),
O=C(O)c1csc(-n2nc(-c3ccc(F)c(F)c3)cc2Cc2nn[nH]n2)n1,,2.88%
O=C(CNc1cccc(S(=O)(=O)N2CCOCC2)c1)Nc1ccc(OC(F)(F)F)cc1,1.27 µM (active),
O=S(=O)(c1ccccc1)N1CCC(N(CCc2ccccc2)Cc2ccccc2)CC1,0.708 µM (active),
Cc1cn(-c2cc(NC(=O)c3ccc(C)c(N)c3)cc(C(F)(F)F)c2)cn1,,19.3%
Cc1cccc(NC(=O)c2nc(C)n(-c3ccc(F)cc3)n2)n1,,0% [at 34.4 µM]
Cc1ccc2c(=O)cc(C(=O)Nc3cccc(C(F)(F)F)c3)oc2c1C,,-11.4% [at 34.4 µM]
COc1ccc(C2CC(=O)Nc3nc(N4CCCCC4)sc32)c(OC)c1 (centres undefined),,-5.83%
Cc1cnc(Cl)nc1NCc1ccc(-n2ccnn2)cc1,,-20.9%
O=C1c2ccccc2-c2nnc(-c3ccncc3)cc21,,-23.4%
COc1ccc(-n2ccc(C(=O)Nc3cccnc3OC)n2)cc1,,-82.8% [at 34.4 µM]
O=C(CSc1nc2ncccc2c(=O)n1-c1ccccc1)Nc1ccccc1,,3.76%
Cc1c2c(=O)n(-c3ccccc3)[nH]c2cc(=O)n1CCCN1CCOCC1,,-3.09%
O=c1cc(N2CCNCC2)nc2sc(-c3cccc(-c4ccsc4)c3)nn12,6.31 µM (active),
Cc1ccc2nc(Nc3ccc(C(=O)O)cc3)[nH]c2c1,12 µM (active),
CC(=O)c1cccc(NC(=O)c2noc3c2CSc2ccccc2-3)c1,,-16% [at 34.4 µM]
Cc1ccc(-c2ocnc2C(=O)N(C)Cc2cccc(C(N)=O)c2)cc1,,0% [at 34.4 µM]
CN1CCN(CC(=O)N2c3ccc(S(=O)(=O)NCCNC(=O)OC(C)(C)C)cc3C(=O)Nc3cccnc32)CC1,,-20.5%
CS(=O)(=O)c1cccc(-c2csc3ncnc(Sc4nncs4)c23)c1,,-7.51%
O=[N+]([O-])c1ccc(NC(=S)N=Nc2c(O)[nH]c3ccccc23)cc1,7.12 µM (active),
O=C1CC(c2c(F)cccc2F)c2sc(N3CCOCC3)nc2N1 (centres undefined),11.3 µM (active),
O=C(NC1CCCc2c1cnn2-c1ccc(OCCOCCOCCNCCc2cn(-c3cc4ccc(O)cc4oc3=O)nn2)cc1)c1ccccn1 (centres undefined),,-28.5%
CC(=O)c1ccc(NC(=O)c2cnn(-c3cccc(F)c3)c2-n2cccc2)cc1,,-80.6% [at 34.4 µM]
Cc1c2c(=O)n(-c3ccccc3)[nH]c2cc(=O)n1Cc1ccco1,22.5 µM (active),
